PubChem BioAssay (NCI)
Compounds without any hit were thinned out: in the full panel of roughly 79,000, 15% have a hit. Rule as the data show it: active = growth inhibition above about 70%; inactive = the rest.

What was measured:
[1] = NCI Yeast Anticancer Drug Screen. Data for the rad50 strain (AID 155);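 also: 0% = growth of vehicle-only cultures of the same strain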; details: S. cerevisiae rad50 strain growth inhibition; at 50.0 µM; stronger effect = higher value
In short: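 Inhibition values express reduced yeast growth in compound-treated cultures relative to vehicle-treated controls.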

[2] = NCI Yeast Anticancer Drug Screen. Data for the mec2-1 strain (AID 157); details: S. cerevisiae mec2-1 strain, at 50.0 µM, stronger effect = higher value
In short: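 Readout is yeast growth inhibition, normalised to vehicle-treated controls, in the mec2-1 strain exposed to compound.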

[3] = NCI Yeast Anticancer Drug Screen. Data for the sgs1 mgt1 strain (AID 161);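 also: 0% = growth of cultures given vehicle only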; details: S. cerevisiae sgs1 mgt1 strain, at 50.0 µM, stronger effect = higher value
In short: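 Compounds are added to genetically altered yeast, and growth is compared with cultures given vehicle alone to give percent inhibition.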

[4] = NCI Yeast Anticancer Drug Screen. Data for the cln2 rad14 strain (AID 165);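 also: 0% = growth equal to vehicle treated cultures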; details: S. cerevisiae cln2 rad14 strain, at 50.0 µM, stronger effect = higher value
In short: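 Relative to vehicle controls, growth inhibition of compound-treated cln2 rad14 yeast was recorded.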

[5] = NCI Yeast Anticancer Drug Screen. Data for the bub3 strain (AID 167); details: S. cerevisiae bub3 mutant strain, at 50.0 µM, stronger effect = higher value
In short: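 Steps: expose the mutant yeast strain to compound; grow alongside vehicle-treated cultures; measure growth; express inhibition against the vehicle cultures.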

[6] = NCI Yeast Anticancer Drug Screen. Data for the mlh1 rad18 strain (AID 175); details: S. cerevisiae mlh1 rad18 strain growth inhibition; at 50.0 µM; stronger effect = higher value
In short: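 Test agents were incubated with a yeast strain of defined genotype (DNA damage repair defect). Inhibition of growth was derived by comparison with vehicle-exposed cultures.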

Measured: growth inhibition

Oc1ccccc1O
inactive: [1] 11.7% | [2] 6.7% | [3] 8.85% | [4] -11.7% | [5] -1.6% | [6] 8.25%

COc1cc(C(=O)N/N=C/c2cccc([N+](=O)[O-])c2)cc(OC)c1OC
inactive: [1] -5.5% | [2] -13.4% | [3] -41.9% | [4] 24.4% | [5] -39.2% | [6] -64.5%

CNc1nc(NC)c2cn[nH]c2n1
inactive: [1] 17.7% | [2] 2.3% | [3] 20.2% | [4] -9.25% | [5] -3.9% | [6] 16.1%

CN(C)C(C)(C)CC(C)(C)C
inactive: [1] 35.7% | [2] 4% | [3] 15.7% | [4] 4.85% | [5] 17.3% | [6] 26.6%

COc1ccccc1N1CCN(C(=S)Nc2ccccc2)CC1
inactive: [1] 32.3% | [2] -13.8% | [3] 0.8% | [4] -1.05% | [5] -2.7% | [6] 15.3%

CCNCCCCNCCCCNCCCCNCCCCNCC
inactive: [1] -16.6% | [2] 4.25% | [3] -6.1% | [4] 11.2% | [5] 3.95% | [6] 6.7%

O=S(=O)(O)c1ccc(Cl)c(Cl)c1
inactive: [1] -0.35% | [2] -15% | [3] -3.4% | [4] 15.4% | [5] -19.5% | [6] -2.25%

NC(N)=Nc1cc2ccccc2c2ccccc12
inactive: [1] -1.2% | [2] -7.15% | [3] -7.5% | [4] -14% | [5] -3% | [6] -4.95%

Cc1ccc(/C=C2\SC(=S)N(c3ccc(F)cc3)C2=O)o1
inactive: [1] 14.7% | [2] 10.9% | [3] 28.4% | [4] 17.4% | [5] 15.8% | [6] 23.9%

CCC/C=C(\C)C(C)(C#N)C(=O)OCC (centres undefined)
inactive: [1] 3.1% | [2] -8.45% | [3] 10.8% | [4] -1.35% | [5] -17.7% | [6] -29.9%

CC(=O)Nc1ccc(NC(C)=O)c2c1C(=O)c1ccccc1C2=O
inactive: [1] 5.55% | [2] -24.1% | [3] -10.3% | [4] 2.15% | [5] -19.3% | [6] 23.9%

C=CC(O)CCC (centres undefined)
inactive: [1] -8.4% | [2] -41% | [3] -16.8% | [4] 1.3% | [5] -1.6% | [6] -2.7%

CCOc1ccc(/C=C/C(=O)c2ccccc2)cc1
inactive: [1] -9.9% | [2] -15.9% | [3] 24.6% | [4] -20.1% | [5] 22.4% | [6] -19.6%

O=C(O)c1ccc(S(=O)(=O)O)cc1
inactive: [1] 8.55% | [2] 11.8% | [3] 0.45% | [4] -12.4% | [5] 18.5% | [6] 12.5%

COc1ccc(C2OC(N)=C(O)C2=O)cc1OC (centres undefined)
inactive: [1] -4.25% | [2] -23.1% | [3] -14.4% | [4] 11.2% | [5] -30.1% | [6] -31.9%

CCOC(=O)c1[nH]c(C)c(C(C)=O)c1C
inactive: [1] -0.45% | [2] -22.5% | [3] 9% | [4] -10.5% | [5] -27% | [6] -8.15%

CC(C)OC(C(=O)O)c1ccccc1 (centres undefined)
inactive: [1] -18.2% | [2] 2.2% | [3] -3.65% | [4] 11.8% | [5] 1.05% | [6] 0%

C[N+](C)=c1ccc2nc3c(cc(Nc4ccccc4)c4ccccc43)oc-2c1
inactive: [1] 20.1% | [2] 49.6% | [3] 30.1% | [4] 29.6% | [5] 38% | [6] 39.2%

OC1CCCc2ccccc21 (centres undefined)
inactive: [1] 17.6% | [2] 17.4% | [3] 13.6% | [4] -17.9% | [5] 0.85% | [6] 20.2%

C#Cc1cccc(NC(=O)c2ccc(Cl)cc2Cl)c1
inactive: [1] 9.95% | [2] -9.7% | [3] 26.6% | [4] 24.2% | [5] 25% | [6] 15.7%

C#CCSc1nnnn1-c1ccc(Br)c(C)c1
inactive: [1] 14.8% | [2] 1.3% | [3] 34.5% | [4] 22.3% | [5] 32.6% | [6] 7.1%

CCOC(=O)Nc1cc2c(c(N)n1)N=C(c1ccccc1)CO2
inactive: [1] 37.5% | [2] 27.7% | [3] 34% | [4] 16.5% | [5] 14.8% | [6] -21.9%

NC(=S)N/N=C/c1ccc(N)cc1
inactive: [1] 7.2% | [2] -2.35% | [3] 0.9% | [4] -1.35% | [5] 2.35% | [6] 7.5%

COc1cc(CCN=Cc2ccccc2O)c([N+](=O)[O-])cc1OC
inactive: [1] -3.6% | [2] -10.5% | [3] 16.1% | [4] 11.7% | [5] -7.05% | [6] -2.35%

C=CCNC(=O)c1ccc(OC)cc1
inactive: [1] 12.5% | [2] 6.5% | [3] 22.5% | [4] 1.7% | [5] -4.5% | [6] 5.7%

CC(=O)OCC1CCCO1 (centres undefined)
inactive: [1] -24.9% | [2] -9.45% | [3] -21.1% | [4] -44.1% | [5] 19.6% | [6] -32%

CNS(=O)(=O)c1ccc(Cl)c(Cl)c1
inactive: [1] -43.2% | [2] -5.1% | [3] -13.5% | [4] -55% | [5] -25.4% | [6] -40.9%

COC(=O)/C=C1\Sc2cc(F)ccc2NC1=O
inactive: [1] -12.9% | [2] 2.45% | [3] 13.9% | [4] -44.2% | [5] -8.5% | [6] -6.55%

O=S(=O)(O)CC(O)CN1CCN(CCO)CC1 (centres undefined)
inactive: [1] -18.9% | [2] -35.8% | [3] -36.8% | [4] 5.45% | [5] -23.9% | [6] -6.3%

CCCCCCCCOC(=O)c1ccccn1
inactive: [1] -6.75% | [2] 0.3% | [3] -8.05% | [4] -59% | [5] 16.6% | [6] -3.2%

Cc1cc(OCCO)cc(C)c1Cl
inactive: [1] -20.9% | [2] -65.8% | [3] -16.4% | [4] 2.35% | [5] -10.5% | [6] -12.3%

COc1cc(C(=O)NC(=S)Nc2ccc3ccccc3c2)cc(OC)c1OC
inactive: [1] 11.3% | [2] 2.6% | [3] 6.25% | [4] -6.15% | [5] -3.4% | [6] 13.1%

c1ccc(CN2COc3c(ccc4c3OCN(Cc3ccccc3)C4)C2)cc1
inactive: [1] 7.4% | [2] 20.8% | [3] 23.1% | [4] -22.7% | [5] 9.7% | [6] 8.3%

Nc1ccc(CC(=O)O)c(N)c1
inactive: [1] 0.55% | [2] -7.8% | [3] -4.6% | [4] -6.25% | [5] 4.6% | [6] -0.4%

CC1(C)OC(=O)C(c2ccsc2)C(=O)O1
inactive: [1] -6.25% | [2] -9.35% | [3] -20.4% | [4] 32.8% | [5] -7.05% | [6] -3.7%

O=C(O)CSCSCC(=O)O
inactive: [1] 1.45% | [2] -26.4% | [3] -8.8% | [4] 20.2% | [5] 4.8% | [6] 3.1%

COc1cccc(COC(=O)Nc2ccccc2)c1OC
inactive: [1] 29.9% | [2] 21.4% | [3] 29.7% | [4] 21.5% | [5] 42.5% | [6] 0.65%

CC1=C(/C=C/C(C)=C/C=C/C(C)=C/CO)C(C)(C)CCC1
inactive: [1] 14.8% | [2] 4.45% | [3] -3.15% | [4] 10.7% | [5] -42.2% | [6] 6.55%

Cc1c(O)cnc2nn(-c3ccccc3)c(=N)n12
inactive: [1] 19.5% | [2] 11.4% | [3] 35.7% | [4] 15.9% | [5] 15% | [6] 12.9%

CCc1ccc(/C(C#N)=C/C=C/c2ccccc2)cc1
inactive: [1] 8.9% | [2] -12.2% | [3] 20.6% | [4] -2.9% | [5] 38% | [6] 14.7%

COC(=O)CCCCC1=CCC2C(=O)C=C(O)C2C1 (centres undefined)
inactive: [1] -13.3% | [2] 13.1% | [3] -11.2% | [4] -2.5% | [5] -6.6% | [6] -18.8%

O=C(NCc1ccco1)Nc1c(Cl)cc(Cl)cc1Cl
inactive: [1] -3.1% | [2] -26.1% | [3] -2.85% | [4] 2.65% | [5] -13.4% | [6] -3.6%

O=C1OC(c2ccc(F)cc2)CC1CN1CCOCC1 (centres undefined)
inactive: [1] 0.45% | [2] 12.6% | [3] 30.6% | [4] 27.3% | [5] 24.3% | [6] 38.5%

CCCCCCCCO
inactive: [1] 12.1% | [2] 17.2% | [3] 2.25% | [4] 5.5% | [5] -20.4% | [6] -13.2%
